ATXN2 expr inh = ATXN2 expression inhibition; 360,000 compounds, 0.72% hits; HEK-293 ATXN2-luciferase reporter, luminescence, 24 h; Potency, µM (titrated, usually from 57 µM), for inactives: at the highest dose activity change, negative = inhibition, most hits filed as inhibitors; further: potency means the concentration at half of the fitted maximal effect; on the % scale 0 is the no-effect control and ±100 the full control effect; nearly all actives have a fitted effect of over 55% in size
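qHTS (up to 57 uM final) was run with 24 h compound exposure of reporter cells at 37 °C. Each well was multiplexed: SteadyGlo luminescence measured ATXN2-luciferase expression after a fluorogenic Gly-Phe-AFC viability readout (25 uM final).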
LDHA block = LDHA (human) enzyme inhibition; P00338; purified LDHA, NADH/diaphorase-resazurin fluorescence; active compounds read low; activity change, % (values are at about 110 or 230 µM); 480,000 compounds, 0.15% hits; in the data active means activity change below about -30%; inconclusive means mostly about -25% to -30%;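 further: plate controls were DMSO wells for no effect and wells without enzyme for full effect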
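Enzyme activity of human lactate dehydrogenase 5 (2 nM; 0.06 mM NADH, 0.2 mM pyruvate, 5 min, RT) is measured via a resazurin/diaphorase fluorescence readout of residual NADH.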
TGFb SMAD3 inh = TGF-b pathway inhibition; HepG2 CAGA-GFP TGF-b/SMAD3 reporter, GFP fluorescence, 18 h; TGF-beta stimulated, 500 pg/mL final; Potency, µM (highest dose often 46.1 µM), inactives show top-dose activity, negative = inhibition, actives largely listed as inhibitors; 410,000 compounds, 1.2% hits; AID 588855; further: potency means the concentration at half of the fitted maximal effect; on the % scale 0 is the no-effect control and ±100 the full control effect; nearly all actives have a fitted effect of over 65% in size
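Per well, imaged GFP fluorescence of HEPG2 CAGA-GFP cells gives the signal; cells get compound, then TGF-beta (500 pg/mL final), 18 h at 37 degrees C; %Activity versus -TGF-beta and +DMSO controls.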
HepG2 viability = kills HepG2 cells in TGF-b inhibitor counter-screen; Potency, µM (top dose mostly 46.1 µM), without a hit: at the highest dose activity change, negative = cytotoxicity, hits mostly cytotoxic; AID 588856; 410,000 compounds, 0.76% hits; HepG2 CAGA-GFP viability, ATP luminescence, 18 h; further: potency means the concentration at half of the fitted maximal effect
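HepG2 CAGA-GFP cells (1000/well, DMEM with 1% FBS) received compound, then TGF-beta at 500 pg/mL final, and were incubated 18 hours at 37 degrees C. Viability was read by CellTiter-Glo luminescence. Media-only wells were set as complete cell-killing and DMSO as no toxicity.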
IDH1 R132H inh = human IDH1 R132H inhibition; O75874; IDH1-R132H enzyme, NADPH consumption, diaphorase/resazurin fluorescence; Potency, µM (series often up to 76.6 µM), without a hit: top-dose activity change, negative = inhibition, usual class: inhibitors; 390,000 compounds, 0.093% hits; AID 602179; further: potency means the concentration at half of the fitted maximal effect; on the % scale 0 is the no-effect control and ±100 the full control effect; nearly all actives have a fitted effect of over 65% in size
Target sequence (O75874 whole entry R132H, stated change not applied): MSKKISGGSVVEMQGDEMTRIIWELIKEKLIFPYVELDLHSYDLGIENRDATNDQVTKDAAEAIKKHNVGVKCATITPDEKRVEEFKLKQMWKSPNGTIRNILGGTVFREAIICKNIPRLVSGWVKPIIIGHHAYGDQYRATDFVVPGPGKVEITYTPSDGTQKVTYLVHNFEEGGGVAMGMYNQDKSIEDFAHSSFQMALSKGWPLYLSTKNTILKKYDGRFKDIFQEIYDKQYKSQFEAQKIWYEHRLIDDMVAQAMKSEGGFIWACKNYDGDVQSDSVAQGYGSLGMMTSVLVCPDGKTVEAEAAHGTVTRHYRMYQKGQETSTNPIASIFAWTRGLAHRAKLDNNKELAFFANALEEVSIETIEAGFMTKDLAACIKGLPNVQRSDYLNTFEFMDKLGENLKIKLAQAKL
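IDH1-R132H (0.5 ug/mL dispensed) in pH 7.5 Tris buffer was preincubated 30 min with compound, then given a substrate mix of 0.016 mM NADPH and 2 mM alpha-KG for 80 min at room temperature; remaining NADPH was read by diaphorase/resazurin fluorescence.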
ATXN viability = reduces viability in counter-screen for ATXN expression inhibitors | AID 651635 | S2 cells (HEK-293 line with an ATXN2-luciferase reporter) viability, CellTiter-Fluor protease fluorescence, 24 h | Potency, µM (series often up to 56.7 µM), hits mostly cytotoxic | 400,000 compounds, 0.49% hits; further: potency means the concentration at half of the fitted maximal effect; nearly all actives have a fitted effect of over 40% in size
The depositor's hits bear a star; i = inactive; ? = inconclusive; / = not tested or not shown; ! = repeats disagree. Most compounds without a hit are left out; they make up all but 2.2% or so of the library. Unless noted, the call rests on the fitted dose curve; in most records, active means well fitted curve in the direction sought with a large enough effect; inconclusive means small, poorly fitted or top-dose-only effect, or another doubt; inactive means no such curve, though single readings can be large; an effect the other way counts as inactive or inconclusive.

SMILES | ATXN2 expr inh | LDHA block | TGFb SMAD3 inh | HepG2 viability | IDH1 R132H inh | ATXN viability
O=[N+]([O-])/C=C/c1c(Cl)cccc1Cl | ? | 0.7 | 2.82µM* | 10µM* | 1.7% | /
COC1=C(C)C(=O)C2=C(C1=O)C(CO)N1C(C#N)C3CC4C(C1C2N1CCOC41)N3C (stereo not drawn) | ? | 35.0 | 7.08µM* | 2.7% | 19.5% | ?
COC(COC(N)=O)C1=C(N2CC2)C(=O)C(C)=C(N2CC2)C1=O (stereo not drawn) | 3.55µM* | 33.2 | ? | -89.2% | 13.7% | ?
CC(C)N(Cc1ccco1)/N=C/c1c(O)n(Cc2ccccc2)c(=O)[nH]c1=O | -11.0% | -3.9 | 7.1% | 12.2% | 1.5% | i
CCOc1ccc(CC2C(=O)NC(=O)N(c3ccc(CC)cc3)C2=O)cc1 (stereo not drawn) | -4.9% | -3.0 | 7.2% | -54.0% | -2.7% | i
CC(C)(C)c1cc([N+](=O)[O-])cc(C(C)(C)C)c1O | ? | 1.6 | 7.94µM* | -40.2% | 1.1% | ?
Cc1ccccc1C1CC(=O)Nc2ccc3ccccc3c21 (stereo not drawn) | -21.5% | -2.6 | 12.6µM* | -24.7% | 6.4% | ?
OC(CN1CC=C(c2ccccc2)CC1)c1ccccc1 (stereo not drawn) | 2.0% | -7.7 | -1.2% | -2.7% | 4.8% | i
OC(COCc1ccc(Cl)cc1)CN1CC=C(c2ccccc2)CC1 (stereo not drawn) | -20.3% | -5.4 | ? | 28.2µM*! | 0.5% | ?
COc1ccc2[nH]c(C)c(CCNCc3ccc(F)cc3F)c2c1 | / | 14.8 | / | / | / | /
Cc1cc(N(CCCl)CCCl)ccc1C=NNC(=O)c1cccnc1 | 1.78µM* | -0.2 | -7.8% | -32.4% | -0.4% | i
CN=C(SCC(=O)c1cccc(Cl)c1)c1c(O)n(C)c(=O)n(C)c1=O | ? | -5.2 | 4.5% | 7.6% | 1.5% | i
CO[C@@H](C)[C@](O)(C(=O)OCC1=CCN2CC[C@@H](O)[C@H]12)C(C)C | / | / | / | / | / | i
CCOC(=O)[C@]12Cc3cc(C)ccc3[C@H]1N(CCC(=O)OC)C(=O)c1cc(OC)ccc12 | 22.4µM* | -0.9 | / | / | / | 15.8µM*
O=C1NC(=O)N(c2cccc(Cl)c2)C(=O)/C1=C\c1ccc(Sc2nc3ccccc3[nH]2)o1 | -10.6% | -20.4 | -19.6% | -8.9% | ? | i
Cc1cc(OC(=O)N(C)C)nc(SCc2c(Cl)cccc2Cl)n1 | / | 1.3 | -26.8% | 8.91µM* | 14.6% | i
Nc1nc(N)c2cnnn2n1 | 5.7% | -4.7 | 0.0% | 10.9% | -8.7% | i
Cc1cccc2c1=NC(=O)/C(=C/c1c(O)[nH]c(=O)[nH]c1=O)C=2 | -4.3% | -0.2 | 1.0% | -5.3% | 5.6% | i
CCOC(=O)Cn1cc(C(=O)c2ccccc2F)c2ccccc21 | 8.4% | -2.1 | 2.7% | -0.3% | 5.7% | ?
CCC12CN3CCN(CC(C3)/C1=N/NC(=O)c1ccncc1)C2 | -11.0% | -3.8 | 1.12µM* | 8.1% | 4.6% | i
Cc1oc(-c2ccc(Cl)cc2)nc1CN1C(=O)CN=C(c2ccccc2)c2cc(Cl)ccc21 | 10.3% | -0.3 | 2.8% | 5.1% | 0.0% | i
COC(=O)C1=C(c2c(C)noc2C)C[C@@H]2CC[C@H]1N2C(=O)NC1Cc2ccccc2C1 | 9.7% | -2.5 | 0.6% | -5.0% | -14.5% | i
c1ccc2c(c1)[IH]c1ccccc1-2 | 7.94µM* | -4.2 | 4.47µM* | -47.1% | 8.9% | ?
CC/C(=C(\c1ccc(O)cc1)c1ccc(OCCN(C)C)cc1)c1ccccc1 | ? | 4.4 | ? | -97.0% | -11.5% | /
O=C1NC(=O)N(c2ccccc2)C(=O)/C1=C/c1ccc(Sc2ccccc2)o1 | 25.1µM* | -12.6 | 23.0% | -3.5% | -7.8% | ?
SMILES | ATXN2 expr inh | LDHA block | TGFb SMAD3 inh | HepG2 viability | IDH1 R132H inh | ATXN viability
Cc1ccccc1N1C(=O)NC(=O)/C(=C\c2ccc3c(c2)CCCN3Cc2ccccc2)C1=O | -13.7% | 0.5 | ? | -36.7% | 52.1µM* | i
Cc1ccc2c(c1)C(Cc1nc3ccccc3c(=O)n1-c1ccc(Br)cc1)C(=O)N2 (stereo not drawn) | 0.0% | 1.0 | ? | -16.6% | / | 25.1µM*
Nc1cc(Cl)c2nonc2c1[N+](=O)[O-] | ? | 15.9 | ? | 11.2µM* | -9.1% | ?
CCOC(=O)[C@]12Cc3c(cc(OC)c(OC)c3OC)[C@H]1N(C)C(=O)c1cc(OC)ccc12 | 11.2µM* | 1.9 | / | / | / | /
O=[N+]([O-])/C=C/c1ccc(Cl)cc1 | / | -4.4 | / | / | / | /
COc1cccc(C2SCC(=O)Nc3[nH]ncc32)c1 (stereo not drawn) | / | -2.6 | / | / | / | /
CC(=O)OC1CC[C@]2(C#N)[C@H]3CC[C@]4(C)[C@H](C5C=CC(=O)O5)CCC4(O)C3CCC2(O)C1 (stereo partly drawn) | / | -0.9 | -26.5% | 10µM* | 12.1% | ?
CC(=O)C1CCC2C3CCC4CC(O)CCC4(C)C3C(=O)CC12C (stereo not drawn) | -6.2% | -5.7 | -1.5% | -22.3% | 1.1% | i
Brc1ccccc1Cn1c(-c2cncs2)nc2ccccc21 | -19.5% | 4.1 | -3.0% | -23.5% | 6.5% | ?
O=C(NN=Cc1ccc(N(CCCl)CCCl)cc1Cl)c1cccnc1 | ? | -8.0 | 5.01µM* | -55.7% | 4.4% | ?
COc1ccc(/C=C/[N+](=O)[O-])cc1OC | / | 0.0 | / | / | / | /
C=C1N2CCC(CC2)C1(O)c1ccc(C)cc1 (stereo not drawn) | -3.0% | -4.2 | 0.6% | -1.5% | 0.3% | i
COc1ccc(CN2C(=O)NC(=O)/C(=C\c3ccco3)C2=O)cc1 | -12.2% | -2.3 | -1.2% | -0.5% | -3.1% | i
Cc1ccc(NC(=O)CN2C(=O)CN=C(c3ccccc3)c3ccccc32)cc1 | / | -1.0 | 0.0% | 4.4% | 4.9% | /
CCCCCN1C(=O)c2ccccc2[C@@]2(C(=O)OCC)Cc3cc(OC)ccc3[C@@H]12 | ? | 2.0 | / | / | / | 12.6µM*
